From PubChem BioAssay (NCATS)
Where “and” joins values, the source holds several entries; their conditions need not be identical. Equal entries are not always repeated. Results filed as inconclusive are left out. Where a call stands in place of a potency, no number is given. Calls of active or inactive are those of the source. The call rests on the fitted dose curve; in most records, active means well fitted curve in the direction sought with a large enough effect; inconclusive means small, poorly fitted or top-dose-only effect, or another doubt; inactive means no such curve, though single readings can be large; an effect the other way counts as inactive or inconclusive.

Legend:
[1] = qHTS of pediatric cancer cell lines to identify multiple opportunities for drug repurposing: Primary screen for BT-37 cells (AID 1347094); further: potency means the concentration at half of the fitted maximal effect
Method in brief: (§1)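 Following a 5-hour attachment period, cells at 500-1,000/well received compounds and were cultured for 48 hours. CellTiter-Glo was added and luminescence read to estimate viable, metabolically active cells.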

[2] = qHTS of pediatric cancer cell lines to identify multiple opportunities for drug repurposing: Primary screen for NB-EBc1 cells (AID 1347095)
Method in brief: as §1

[3] = qHTS of pediatric cancer cell lines to identify multiple opportunities for drug repurposing: Primary screen for U-2 OS cells (AID 1347096); further: nearly all actives have a fitted effect of over 50% in size
Method in brief: (§2)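 Cells (500-1,000/well) rested 5 h, then received compounds for 48 h; metabolically active cells were measured by CellTiter-Glo luminescence. Final concentrations spanned up to 46 µM (MIPE, 11-point) or 0.59 nM-46 µM (NPC, 8-point) in primary screens, 11-point in follow-ups.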

[4] = qHTS of pediatric cancer cell lines to identify multiple opportunities for drug repurposing: Primary screen for Saos-2 cells (AID 1347097); further: nearly all actives have a fitted effect of over 40% in size
Method in brief: as §1

[5] = qHTS of pediatric cancer cell lines to identify multiple opportunities for drug repurposing: Primary screen for SK-N-SH cells (AID 1347098); further: nearly all actives have a fitted effect of over 65% in size; further: potency means the concentration at half of the fitted maximal effect
Method in brief: as §2

[6] = qHTS of pediatric cancer cell lines to identify multiple opportunities for drug repurposing: Primary screen for NB1643 cells (AID 1347099); further: nearly all actives have a fitted effect of over 50% in size; further: potency means the concentration at half of the fitted maximal effect
Method in brief: as §1

[7] = qHTS of pediatric cancer cell lines to identify multiple opportunities for drug repurposing: Primary screen for LAN-5 cells (AID 1347100); further: potency means the concentration at half of the fitted maximal effect
Method in brief: as §2

[8] = qHTS of pediatric cancer cell lines to identify multiple opportunities for drug repurposing: Primary screen for BT-12 cells (AID 1347101); further: nearly all actives have a fitted effect of over 25% in size; further: potency means the concentration at half of the fitted maximal effect
Method in brief: as §2

[9] = qHTS of pediatric cancer cell lines to identify multiple opportunities for drug repurposing: Primary screen for Rh18 cells (AID 1347102); further: nearly all actives have a fitted effect of over 65% in size; further: potency means the concentration at half of the fitted maximal effect
Method in brief: as §2

[10] = qHTS of pediatric cancer cell lines to identify multiple opportunities for drug repurposing: Primary screen for OHS-50 cells (AID 1347103); further: nearly all actives have a fitted effect of over 40% in size; further: potency means the concentration at half of the fitted maximal effect
Method in brief: as §2

[11] = qHTS of pediatric cancer cell lines to identify multiple opportunities for drug repurposing: Primary screen for RD cells (AID 1347104); further: nearly all actives have a fitted effect of over 55% in size; further: potency means the concentration at half of the fitted maximal effect
Method in brief: as §1

[12] = qHTS of pediatric cancer cell lines to identify multiple opportunities for drug repurposing: Primary screen for MG 63 (6-TG R) cells (AID 1347105); further: nearly all actives have a fitted effect of over 50% in size; further: potency means the concentration at half of the fitted maximal effect
Method in brief: as §1

[13] = qHTS of pediatric cancer cell lines to identify multiple opportunities for drug repurposing: Primary screen for control Hh wild type fibroblast cells (AID 1347106);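 further: series mostly up to about 46 µM; a drop in luminescence marks cytotoxicity and a rise apparent proliferation; nearly all actives have a fitted effect of over 55% in size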
Method in brief: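 Viability after 48 h compound treatment at 37C, 500-1,000 cells/well, read as ATP luminescence with CellTiter-Glo. Primary screens used 11-point (MIPE, 0.78 nM-46 µM) or 8-point (NPC, 0.59 nM-46 µM) final concentrations; follow-up screens used 11-point dilutions.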

[14] = qHTS of pediatric cancer cell lines to identify multiple opportunities for drug repurposing: Primary screen for Rh30 cells (AID 1347107); further: series mostly up to about 46 µM; nearly all actives have a fitted effect of over 75% in size
Method in brief: as §2

[15] = qHTS of pediatric cancer cell lines to identify multiple opportunities for drug repurposing: Primary screen for Rh41 cells (AID 1347108); further: nearly all actives have a fitted effect of over 70% in size; further: potency means the concentration at half of the fitted maximal effect
Method in brief: as §1

In the case of `CC(C)NCC(O)COc1ccc(CCOCC2CC2)cc1` (centres undefined), the Potency [1] is reported as “inactive”, the Potency [2] is reported as “inactive” and the Potency [3] is reported as “inactive”. The Potency [4] was “inactive”, the Potency [5] was “inactive” and the Potency [6] was “inactive”. The Potency [7] was “inactive”, the Potency [8] was “inactive” and the Potency [9] was “inactive”. For the same compound, the Potency [10] was “inactive”, the Potency [11] was “inactive” and the Potency [12] was “inactive”. For the same compound, the Potency [13] was “inactive”, the outcome [14] was “inactive” and the Potency [15] was “inactive”.

In the case of `C[C@](N)(Cc1ccc(O)c(O)c1)C(=O)O`, the Potency [1] is reported as “inactive”, the Potency [2] is reported as “inactive” and the Potency [3] is reported as “inactive”. The Potency [4] was “inactive”, the Potency [6] was “inactive” and the Potency [7] was “inactive”. For the same compound, the Potency [8] was “inactive”, the Potency [9] was “inactive” and the Potency [10] was “inactive”. The Potency [11] was “inactive”, the Potency [12] was “inactive” and the Potency [13] was “inactive”. For the same compound, the outcome [14] was “inactive” and the Potency [15] was “inactive”.

For `CCOC(=O)c1ncn2c1CN(C)C(=O)c1cc(F)ccc1-2`, the Potency [1] was “inactive”, the Potency [2] was “inactive” and the Potency [3] was “inactive”. For the same compound, the Potency [4] was “inactive”, the Potency [5] was “inactive” and the Potency [6] was “inactive”. The Potency [7] was “inactive”, the Potency [8] was “inactive” and the Potency [9] was “inactive”. The Potency [10] was “inactive”, the Potency [11] was “inactive” and the Potency [12] was “inactive”. For the same compound, the Potency [13] was “inactive”, the outcome [14] was “inactive” and the Potency [15] was “inactive”.

With `Cc1ccccc1N1C(=O)c2cc(S(N)(=O)=O)c(Cl)cc2NC1C` (centres undefined) the Potency [1] was “inactive”, the Potency [2] was “inactive” and the Potency [3] was “inactive”. For the same compound, the Potency [4] was “inactive”, the Potency [5] was “inactive” and the Potency [6] was “inactive”. The Potency [7] was “inactive”, the Potency [8] was “inactive” and the Potency [9] was “inactive”. The Potency [10] was “inactive”, the Potency [11] was “inactive” and the Potency [12] was “inactive”. For the same compound, the Potency [13] was “inactive”, the outcome [14] was “inactive” and the Potency [15] was “inactive”.

In the case of `CN1CCC(=C2c3ccccc3CC(=O)c3sccc32)CC1`, the Potency [1] is reported as “inactive”, the Potency [2] is reported as “inactive” and the Potency [3] is reported as “inactive”. The Potency [4] was “inactive”, the Potency [5] was 24.1 µM (active) and the Potency [6] was “inactive”. For the same compound, the Potency [7] was “inactive”, the Potency [9] was “inactive” and the Potency [12] was 23.5 µM (active). The Potency [13] was “inactive”, the outcome [14] was “inactive” and the Potency [15] was “inactive”.

With `NC(CO)C(=O)NNCc1ccc(O)c(O)c1O` (centres undefined) the Potency [1] was “inactive”, the Potency [2] was “inactive” and the Potency [3] was “inactive”. The Potency [4] was “inactive”, the Potency [5] was “inactive” and the Potency [6] was “inactive”. The Potency [8] was “inactive”, the Potency [9] was “inactive” and the Potency [10] was “inactive”. For the same compound, the Potency [12] was “inactive”, the Potency [13] was “inactive” and the outcome [14] was “inactive”. For the same compound, the Potency [15] was “inactive”.

In the case of `NCCCCCC(=O)O`, the Potency [1] is reported as “inactive”, the Potency [2] is reported as “inactive” and the Potency [3] is reported as “inactive”. For the same compound, the Potency [4] was “inactive”, the Potency [5] was “inactive” and the Potency [6] was “inactive”. For the same compound, the Potency [7] was “inactive”, the Potency [8] was “inactive” and the Potency [9] was “inactive”. The Potency [10] was “inactive”, the Potency [11] was “inactive” and the Potency [12] was “inactive”. For the same compound, the Potency [13] was “inactive”, the outcome [14] was “inactive” and the Potency [15] was “inactive”.

For `COc1ccc(C2CNC(=O)C2)cc1OC1CCCC1` (centres undefined), the Potency [1] was “inactive”, the Potency [2] was “inactive” and the Potency [3] was “inactive”. For the same compound, the Potency [4] was “inactive”, the Potency [5] was “inactive” and the Potency [6] was “inactive”. The Potency [7] was “inactive”, the Potency [9] was “inactive” and the Potency [10] was “inactive”. The Potency [11] was “inactive”, the Potency [12] was “inactive” and the Potency [13] was “inactive”. For the same compound, the outcome [14] was “inactive” and the Potency [15] was “inactive”.

In the case of `Cc1ccc(C(=O)Nc2ccc(S(=O)(=O)O)c3cc(S(=O)(=O)O)cc(S(=O)(=O)O)c23)cc1NC(=O)c1cccc(NC(=O)Nc2cccc(C(=O)Nc3cc(C(=O)Nc4ccc(S(=O)(=O)O)c5cc(S(=O)(=O)O)cc(S(=O)(=O)O)c45)ccc3C)c2)c1`, the Potency [1] is reported as “inactive”, the Potency [2] is reported as “inactive” and the Potency [3] is reported as “inactive”. For the same compound, the Potency [4] was “inactive”, the Potency [5] was “inactive” and the Potency [6] was “inactive”. The Potency [7] was “inactive”, the Potency [9] was “inactive” and the Potency [10] was “inactive”. The Potency [11] was “inactive”, the Potency [12] was “inactive” and the Potency [13] was “inactive”. For the same compound, the outcome [14] was “inactive” and the Potency [15] was “inactive”.

For `Cc1cc(C(C)(C)C)c(O)c(C)c1CC1=NCCN1`, the Potency [1] was “inactive”, the Potency [2] was “inactive” and the Potency [3] was “inactive”. The Potency [4] was “inactive”, the Potency [5] was “inactive” and the Potency [6] was “inactive”. For the same compound, the Potency [7] was “inactive”, the Potency [9] was “inactive” and the Potency [10] was “inactive”. For the same compound, the Potency [12] was “inactive”, the Potency [13] was “inactive” and the outcome [14] was “inactive”. The Potency [15] was “inactive”.

With `CN(C)C(=O)C(CCN1CCC(O)(c2ccc(Cl)cc2)CC1)(c1ccccc1)c1ccccc1` the Potency [1] was 24.3 µM (active), the Potency [2] was “inactive” and the Potency [3] was “inactive”. The Potency [4] was “inactive”, the Potency [5] was 24.1 µM (active) and 15.4 µM (active) and the Potency [6] was 26.6 µM (active). For the same compound, the Potency [7] was 18.7 µM (active), the Potency [8] was 19.3 µM (active) and 21.9 µM (active) and the Potency [9] was 20.9 µM (active). The Potency [10] was 21.7 µM (active) and 19.5 µM (active), the Potency [11] was 26.4 µM (active) and 26.6 µM (active) and the Potency [13] was “inactive”. For the same compound, the Potency [15] was 18.7 µM (active) and 16.8 µM (active).

In the case of `CN1CCN(C2=Nc3cc(Cl)ccc3Nc3ccccc32)CC1`, the Potency [1] is reported as “inactive”, the Potency [2] is reported as “inactive” and the Potency [3] is reported as “inactive”. For the same compound, the Potency [4] was “inactive”, the Potency [5] was 15.4 µM (active) and the Potency [6] was “inactive”. The Potency [7] was “inactive”, the Potency [8] was “inactive” and the Potency [9] was “inactive”. The Potency [12] was “inactive”, the Potency [13] was “inactive” and the outcome [14] was “inactive”. The Potency [15] was “inactive”.

In the case of `Cn1c(=O)c2[nH]cnc2n(C)c1=O`, the Potency [1] is reported as “inactive”, the Potency [2] is reported as “inactive” and the Potency [3] is reported as “inactive”. For the same compound, the Potency [4] was “inactive”, the Potency [5] was “inactive” and the Potency [6] was “inactive”. The Potency [7] was “inactive”, the Potency [9] was “inactive” and the Potency [10] was “inactive”. For the same compound, the Potency [11] was “inactive”, the Potency [12] was “inactive” and the Potency [13] was “inactive”. For the same compound, the outcome [14] was “inactive” and the Potency [15] was “inactive”.

In the case of `CCOC(=O)Nc1ccc(NCc2ccc(F)cc2)nc1N`, the Potency [1] is reported as “inactive”, the Potency [2] is reported as “inactive” and the Potency [3] is reported as “inactive”. For the same compound, the Potency [4] was “inactive”, the Potency [5] was “inactive” and the Potency [6] was “inactive”. For the same compound, the Potency [7] was “inactive”, the Potency [9] was “inactive” and the Potency [10] was “inactive”. For the same compound, the Potency [11] was “inactive”, the Potency [12] was “inactive” and the Potency [13] was “inactive”. For the same compound, the outcome [14] was “inactive” and the Potency [15] was “inactive”.

With `COc1cc2nc(N(C)CCCNC(=O)C3CCCO3)nc(N)c2cc1OC` (centres undefined) the Potency [1] was “inactive”, the Potency [2] was “inactive” and the Potency [3] was “inactive”. The Potency [4] was “inactive”, the Potency [5] was “inactive” and the Potency [6] was “inactive”. The Potency [7] was “inactive”, the Potency [8] was “inactive” and the Potency [9] was “inactive”. The Potency [10] was “inactive”, the Potency [11] was “inactive” and the Potency [12] was “inactive”. For the same compound, the Potency [13] was “inactive”, the outcome [14] was “inactive” and the Potency [15] was “inactive”.
